Results taken from PubChem BioAssay.

Experiment: inhibitors of the yeast RAM network, pilot screen, dse1pr::URA3 reporter, 5-FOA selection (AID 869);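 note: 0% = DMSO wells with no growth and 100% = 10 µM 1-NA-PP1 with full growth; RAM network block rescues cells from 5-FOA so hits raise OD615 growth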
Conditions: S. cerevisiae dse1pr::URA3 5-FOA growth, OD615, 2 d; at 10 µM; active compounds read high; strain carries analog-sensitive mutant Cbk1 kinase;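 active = inhibition over a set limit, the all-compound mean plus 3 SD, in both replicate runs; inconclusive = over that limit in just one replicate run; inactive = at or under that limit in both runs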

inhibition, inactive:
O=C(NCCN1CCCCCC1)c1ccc(CS(=O)(=O)c2ccc(Br)cc2)o1 -0.1%
Cc1ccc(S(=O)(=O)NCCOC(=O)Nc2sc(=S)n(C)c2C)cc1 1.25%
COc1ccccc1CC(=O)Nc1ccc(OC)c(OC)c1 1.22%
CCN(CC)C(=O)C1CCCc2c1[nH]c1ccc(Cl)cc21 (stereo not given) 0.455%
CCOC(=O)N1CCC(NC(=O)C2CCCN(C(=O)c3cc4sccc4n3C)C2)CC1 (stereo not given) 0.665%
CCOC(=O)c1[nH]c(C)c(C(=O)Nc2ccc(Cl)cc2)c1C 1.79%
O=C(NC(=O)c1cccc(F)c1)OC[C@@H]1CCCN2CCCC[C@H]12 0.89%
COc1ccccc1-n1c(=O)[nH]c2c(C(N)=O)nc(-c3cccnc3)nc21 2.47%
CC1(C)CC(=O)c2cnc(NC(=O)Cc3ccc(Cl)cc3)nc2C1 2.17%
CC(C)(NC(=O)N1CCCC1)c1cccc(C(C)(C)NC(=O)N2CCCC2)c1 0.535%
COc1ccc(NC(=O)C2CCCN(S(=O)(=O)c3cccc4cccnc34)C2)cc1OC (stereo not given) 2.09%
CCOc1ccc(CCN2C(=O)C3C4C=CC(C4)C3C2=O)cc1OCC (stereo not given) 1.38%
COc1ccc(S(=O)(=O)N2CCN(c3ccc(C)cc3C)CC2)cc1OC 2.41%
O=C(C1CCN(c2nnc(-n3cccc3)s2)CC1)N1CCc2ccccc2C1 3.21%
CCOc1cc(C2C3=C(CCCC3=O)N(C)C3=C2C(=O)CCC3)cc(Cl)c1O 1.12%
